tim10-1 inh: growth inhibitors of tim10-1 mutant yeast, primary screen, luminescence, uHTS | AID 463190, 2010 | 2.2% of 330,000 active | S. cerevisiae tim10-1 ts strain growth, BacTiter-Glo, 24 h | inhibition, % at 20 µM;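 active = inhibition of at least 40%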;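 also: mutant grown at 25 °C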
Rce1 inh: yeast Rce1p protease inhibitors, primary screen, biochemical, fluorescence, cell-free homogeneous; yeast membranes, quenched prenylated peptide cleavage fluorescence; calls only; 0.27% of 290,000 active; AID 2563, 2010;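 active = fall in fluorescence gain of 50% or more versus controls, with final raw signal at or below 3038400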
Target sequence (Q03530 whole entry, looked up): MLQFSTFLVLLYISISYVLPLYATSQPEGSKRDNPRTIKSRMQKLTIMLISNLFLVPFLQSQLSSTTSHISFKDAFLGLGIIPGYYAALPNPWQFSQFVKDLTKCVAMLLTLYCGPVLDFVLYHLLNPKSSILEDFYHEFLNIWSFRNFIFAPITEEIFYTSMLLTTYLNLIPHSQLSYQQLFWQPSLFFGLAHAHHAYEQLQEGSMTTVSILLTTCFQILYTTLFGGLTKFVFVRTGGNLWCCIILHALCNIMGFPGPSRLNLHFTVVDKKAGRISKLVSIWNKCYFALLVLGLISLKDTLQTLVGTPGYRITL
tim23-1 inh: growth inhibitors of tim23-1 mutant yeast, primary screen, luminescence, uHTS | S. cerevisiae tim23-1 growth, BacTiter-Glo luminescence, 24 h | inhibition, % at 20 µM | 1.3% of 330,000 active;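 active = growth inhibition of the mutant yeast at or above 50%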;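 also: temperature-sensitive mutant grown at 25 °C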
PfHsp90 set2: growth inhibition of PfHsp90-expressing yeast, primary screen, antimalarial PfHsp90 inhibitor project, S. cerevisiae, BacTiter-Glo luminescence, single point, set 2 | BacTiter-Glo ATP, 48 h; yeast lacking PDR1 and PDR3 efflux regulators | inhibition, % at 9.4 µM | 0.32% of 310,000 active | AID 504621, 2011;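 active = every replicate shows inhibition above about 80%, whatever the replicate mean, limit read from the data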
TIM10 inh: growth inhibitors of isogenic TIM10 control yeast, primary screen, counter-screen for tim10-1 yeast inhibitor project, luminescence, uHTS | inhibition, % at 10 µM | 1.4% of 330,000 active | AID 463195, 2010 | S. cerevisiae TIM10 strain growth, BacTiter-Glo luminescence, 24 h;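 active = inhibition of 40% or more at the single tested concentration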;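 also: wild-type TIM10 isogenic control strain grown at permissive 25 °C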
tim10-1 confirm: growth inhibitors of tim10-1 mutant yeast, confirmation, single concentration, luminescence, S. cerevisiae. shares compounds with tim10-1 inh. S. cerevisiae tim10-1 ts strain growth, BacTiter-Glo, 24 h. inhibition, % at 20 µM. 56% of 7,400 active;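 active = inhibition of yeast growth at or above a set limit in either of two repeat tests at 20 µM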;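 also: tim10-1 mutant grown at permissive 25 °C to find synthetic lethal compounds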
Each line names hits and unclear results; the compound was inactive in the other large screens (follow-up assays come after a bar, where shown). Hits are enriched below; roughly 3.7% of the tested compounds scored in any of these assays.

O=C(c1cc(COc2ccc(F)cc2Cl)on1)N1CCSCC1	none
O=C(CSc1nnc(SCc2ccccc2)s1)NNC(=S)Nc1ccccc1	tim10-1 inh 45.5 | tim10-1 confirm inactive
CCOC(=O)C(C(=O)OCC)C(C[N+](=O)[O-])c1ccccc1 (configuration not stated)	none
O=C(N/N=C1\CCCc2ccccc21)c1ccc([N+](=O)[O-])cc1	tim10-1 inh 46 | tim10-1 confirm inactive
O=C1CC(Sc2nnc(-c3ccccc3O)o2)C(=O)N1c1ccccc1 (configuration not stated)	none
CN1CCN(CCCNC(=O)c2ccc(/C=C3\Oc4ccccc4N(Cc4ccccc4F)C3=O)cc2)CC1	tim10-1 inh 42 | tim10-1 confirm inactive
OC(COc1ccccc1)Cn1c2ccccc2c2ccccc21 (configuration not stated)	tim10-1 inh 42 | tim10-1 confirm 51
Cc1ccc(-n2c(C)cc(C(=O)Cn3nc(C(=O)O)c4ccccc4c3=O)c2C)cc1	tim10-1 inh 42 (no result: Rce1 inh) | tim10-1 confirm inactive
CSc1cc(-c2ccc(Cl)cc2)c(C(=O)NC(C)C)s1	none
CN(CC(=O)O/N=C(\N)c1ccccn1)S(=O)(=O)c1cc(Cl)ccc1Cl	tim10-1 inh 43 | tim10-1 confirm 41
CN(Cc1ccccc1)C(=C(Cl)Cl)C(=C1NCCN1)[N+](=O)[O-]	none
Cc1cccc(C)c1NC(=O)NN=C1CCCCC1	none
O=C(Cc1ccccc1F)c1ccc(O)cc1O	tim10-1 inh 43 | tim10-1 confirm 31
O=C1CC2(CCN(C(=O)C(=O)c3c[nH]c4ccccc34)CC2)Oc2ccccc21	none
CCOC(=O)c1c(N2C(=O)C3CC(C)=C(C)CC3C2=O)sc(C)c1C (configuration not stated)	tim10-1 inh 40 | tim10-1 confirm inactive
CCC1=C/C(=C/c2sc3ccccc3[n+]2CC)CC(C)(C)C1	tim10-1 inh 42 | tim10-1 confirm 35
O=C(COc1ccc([N+](=O)[O-])cc1)N(Cc1cccs1)C1CCS(=O)(=O)C1 (configuration not stated)	none
CCCCn1c(N)c(N(C)C(=O)C2CC(=O)N(Cc3ccco3)C2)c(=O)[nH]c1=O (configuration not stated)	none (no result: Rce1 inh)
Cc1ccc(C2C(C#N)=C(N)Oc3cc(N)ccc32)cc1 (configuration not stated)	none
N/C(=N\OC(=O)c1cccc(Cl)c1)c1ccncc1	tim10-1 inh 42.2 | tim10-1 confirm 30.4
O=[N+]([O-])c1cccc(-c2nn(-c3ccccc3)cc2CO)c1	tim10-1 inh 40 | tim10-1 confirm 41
Cc1cccc(Nc2ncccc2C(=O)NCc2cccs2)c1C	tim10-1 inh 52 | tim10-1 confirm 34
CC1=CC(C)(C)NC(=S)N1c1ccc2ccccc2c1	none
O=Cc1ccc2ccc3cccnc3c2n1	tim10-1 inh 42 | tim10-1 confirm inactive
Cc1ccccc1-n1c(SCc2ccccn2)nc2n[nH]c(C)c2c1=N	tim10-1 inh 40 | tim10-1 confirm 38
CC[n+]1c(/C=C2\C=C(C)CC(C)C2)sc2ccccc21 (configuration not stated)	none
COc1cc(NS(=O)(=O)c2ccc(N/C=C\C(=O)c3ccc(F)cc3)cc2)nc(OC)n1	none
O=C(NC(=S)NCCc1ccc(Cl)cc1)c1ccco1	tim10-1 inh 48.0 | tim10-1 confirm inactive
O=c1[nH]c(N/N=C/c2cc3c(cc2[N+](=O)[O-])OCO3)nc2ccccc12	none
Cc1c(C(=O)C(=O)N2CCCc3ccccc32)c2ccccc2n1C	tim10-1 inh 43 | tim10-1 confirm inactive
Cc1ccnc(NC(=O)c2ccc(OCC3CCCO3)cc2)c1 (configuration not stated)	none (no result: PfHsp90 set2)
Cc1cc(OC(=O)c2ccc(C(C)(C)C)cc2)c([N+](=O)[O-])c(=O)[nH]1	none
Cc1ccccc1N1CCN(S(=O)(=O)c2nnc(NC(=O)CC(C)C)s2)CC1	none
CCNC(=S)Nc1ccc(N(c2ccccc2)C(C)C)cc1	tim10-1 inh 42 | tim10-1 confirm inactive
COc1ccccc1C(CNC(=O)C(CCSC)NC(=O)c1ccccc1Cl)N1CCCC1 (configuration not stated)	none (no result: tim10-1 inh, Rce1 inh, tim23-1 inh, TIM10 inh)

From PubChem BioAssay
